Assay results reported in PubChem BioAssay AID1508602 (The Scripps Research Institute Molecular Screening Center, 2020).
Among all 650,000 compounds or so, about 6,800 (1%) were called active. Cut-off read from the data, not from the text of the source: active = activation above about 4.9%; inactive = the rest. Shown is part of a subset that was picked to be rich in actives.

These compounds were tested against G-protein coupled receptor 151 (Homo sapiens) (UniProt Q8TDV0) (assay: activators of human GPR151, primary screen, cell-based, PathHunter beta-arrestin, luminescence (AID 1508602;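 note: 0% = median of compound wells and 100% = cells with positive control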)). Settings: PathHunter beta-arrestin GPR151 cells, at 11.2 µM, hits give high values.
Chain of G-protein coupled receptor 151 (Homo sapiens) (Q8TDV0 whole entry, looked up): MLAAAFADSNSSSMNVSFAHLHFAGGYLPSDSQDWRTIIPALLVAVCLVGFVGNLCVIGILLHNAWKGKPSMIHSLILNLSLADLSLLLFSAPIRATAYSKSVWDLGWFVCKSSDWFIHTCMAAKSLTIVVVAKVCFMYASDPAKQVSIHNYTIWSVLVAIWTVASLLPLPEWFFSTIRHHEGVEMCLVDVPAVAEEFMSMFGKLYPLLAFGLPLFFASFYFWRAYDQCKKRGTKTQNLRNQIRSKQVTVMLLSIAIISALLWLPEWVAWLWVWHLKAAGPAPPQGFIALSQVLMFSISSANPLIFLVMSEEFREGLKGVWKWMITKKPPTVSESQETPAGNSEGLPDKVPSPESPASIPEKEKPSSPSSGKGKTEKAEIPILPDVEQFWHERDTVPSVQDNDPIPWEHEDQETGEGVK

Row | Compound | activation
1 | C=CCOC(=O)C1=C(C)OC(N)=C(C(=O)OCC)C12C(=O)N(CC=C)c1ccccc12 (stereo not given) | -0.446% (inactive)
2 | COc1cc(Br)cc(CN2CC3CC(C2)c2cccc(=O)n2C3)c1O (stereo not given) | -0.476% (inactive)
3 | O=C(O)C1C2CC3CC(C2)CC1(n1ncc(NC2CCCC2)c(Cl)c1=O)C3 (stereo not given) | 1.35% (inactive)
4 | COc1ccccc1N1CCN(Cc2cccc(O)c2)CC1 | 0.277% (inactive)
5 | C=CCN1C(=O)NC(=O)/C(=C/c2ccc(O)c(OC)c2)C1=O | -0.157% (inactive)
6 | O=C(NCC(c1cccnc1)N1CCN(c2ccccc2)CC1)Oc1ccccc1 (stereo not given) | 0.68% (inactive)
7 | CCOC(=O)C1=C(N)Oc2n[nH]c(C)c2C12C(=O)Nc1ccc(Br)cc12 (stereo not given) | 0.383% (inactive)
8 | COc1cc(NC(=O)CCc2nc(C3=CCN(C)CC3)no2)cc(OC)c1OC | -0.399% (inactive)
9 | CC(C)c1ccc(NC(=O)c2cc3cccnc3n(Cc3ccc(F)cc3)c2=O)cc1 | 1.47% (inactive)
10 | Cc1ccc(Cc2nc[nH]c2C)cc1 | 0.705% (inactive)
11 | COc1ccc(CCNCc2ccc(O)cc2)cc1 | 1.2% (inactive)
12 | CC[n+]1c(/C=C/C=C2\N(C)c3ccccc3C2(C)C)n(-c2ccccc2)c2ccc(Cl)cc21 | 5.9% (active)
13 | O=C(Cc1cccs1)N1CCN(Cc2nnnn2-c2ccc(F)cc2)CC1 | 1.07% (inactive)
14 | CCOC(=O)C1=C(C)OC(N)=C(C(=O)OC)C12C(=O)Nc1ccc(Br)cc12 (stereo not given) | -0.299% (inactive)
15 | COc1ccccc1N1C(=O)NC(=O)/C(=C\c2ccc(Cl)cc2Cl)C1=O | 0.657% (inactive)
16 | CCOC(=O)C1=C(N)OC2=C(C(=O)CCC2)C12C(=O)Nc1ccc(Br)cc12 (stereo not given) | 9.15% (active)
17 | COc1cc(/C=C2\C(=O)NC(=O)N(c3ccccc3)C2=O)ccc1O | 8.77% (active)
18 | COc1ccccc1N1CCN(C(CNC(=O)Oc2ccccc2)c2cccnc2)CC1 (stereo not given) | 9.52% (active)
19 | O=c1cccc2n1CC1CC2CN(Cc2ccc(F)cc2)C1 (stereo not given) | 1.89% (inactive)
20 | Cc1cc(Cl)ccc1C(=O)C1CCCN(Cc2ncc[nH]2)C1 (stereo not given) | -0.596% (inactive)
